Measurements published in PubChem BioAssay.
Results filed as inconclusive are left out. Active and inactive are the calls of the source.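 How the source made its calls, unless noted: active means Her2 level under about 52% in both replicate screens, with viability over 70% of control (limit read from the data); inconclusive means Her2 under the limit in one screen only, or viability under 70%; inactive means Her2 level above the set limit.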

What was measured:
[1] = Her2 expression decrease, cell viability multiplex – SKBR3 breast tumor cells, AlphaScreen, ATP viability, primary screen (AID 461); conditions: SKBR3 Her2 protein level, 18-24 h, measured here: SKBR3 viability, ATP luminescence, at 10 µM;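 on Her2 level: lower value means less Her2 protein in the cells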;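 on viability: percent of carrier control wells set as 100% viability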
[2] = molecular target: Receptor tyrosine-protein kinase erbB-2 (Homo sapiens) (UniProt P04626); experiment: as above; conditions: 18-24 h, at 10 µM, stronger effect = lower value
[3] = reduced viability of SK-BR-3 breast cancer cells – cell-based, 24 h, human, pilot screen (AID 572;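 active means viability at or below 10% of carrier control in both of two separate runs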;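 further: compound exposure lasted between 18 and 24 h rather than exactly 24 h; 100% = carrier-treated control wells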); conditions: SK-BR-3 viability, CellTiter-Glo luminescence, at 10 µM, stronger effect = lower value
[4] = HUVEC growth inhibition – cell-based, human, primary screen (AID 575;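 active means viability at or below 30% in both replicate assays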;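 further: 100% = median of untreated cell wells with 0.1% DMSO on each plate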); conditions: HUVEC proliferation, CellTiter-Glo luminescence, 72 h; at 10 µM; stronger effect = lower value
[5] = H69AR cell proliferation blockers – human, duplicate replicates, primary screen (AID 580;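 active means viability at or under a set limit in both replicates, limit being median viability minus 3 SD, cut at about 48% in these data, passing the limit was not always enough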;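 further: 100% = mean luminescence of untreated wells and 0% = no signal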); conditions: H69AR lung tumor cells viability, ATP luminescence, 72 h; at 10 µM; stronger effect = lower value
[6] = MRP1 drug-resistance reversers in H69AR cells – cell-based, doxorubicin co-treatment, pilot screen (AID 601;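 active means viability loss from added drug above about 55%, and viability with drug at most 40%, in both replicates, limit read from the data, passing the limit was not always enough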); conditions: CellTiter-Glo, 72 h, at 10 µM; for differential viability (reversal): stronger effect = higher value
[7] = yeast transport mutant growth inhibition pilot in 384-well plates, post-Golgi transport modulator project (AID 636; in the data active means inhibition above about 31%); conditions: absorbance 615 nm, about 18 h, stronger effect = higher value
[8] = growth suppression of yeast trafficking mutant, preliminary HTS, modulators of trafficking downstream of Golgi apparatus project, 1536-format plate, OD 615 nm (AID 637; in the data active means inhibition above about 30%); conditions: yeast transport mutant growth, absorbance 615 nm, 18 h; stronger effect = higher value
[9] = S. cerevisiae growth inhibition in permissive medium (OD615), pilot counter-assay for S. cerevisiae lifespan shortening project, permissive growth control (AID 705;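 active means growth inhibition above 25% in both replicates, a cutoff set 3 SD above the mean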); conditions: OD615, 24 h, at 10 µM, stronger effect = higher value
[10] = S. cerevisiae growth inhibition in restrictive medium, OD615, pilot screen, restrictive growth control, yeast lifespan reduction project (AID 706;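 active means growth inhibition above a set limit, 3 SD over mean compound inhibition, in both replicates, cut at about 43% in these data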;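 further: modified DeaD lifespan yeast strain shifted to restrictive glucose medium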); conditions: OD615, 48 h, at 10 µM, stronger effect = higher value
[11] = doxorubicin toxicity protection in MRP-1 cells – H69AR cells, CellTiter-Glo, duplicate, MRP-1 activator project, pilot screen (AID 807;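 active means viability increase at or above a cutoff of the median across tested compounds plus 3 SD, cut at about 8.5% in these data, passing the limit was not always enough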;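 further: compound pretreatment 18-22 h then 72 h combined with doxorubicin; 0% = doxorubicin alone and 100% = vehicle without doxorubicin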); conditions: H69AR viability with doxorubicin, CellTiter-Glo luminescence; at 10 µM; stronger effect = higher value
[12] = viability of HCT116 without oncogenic beta-catenin – human colon tumor cells, pilot screen (AID 823;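 active means cell viability at or below a set limit in both duplicate runs, the limit being the all-compound median minus 4 SD, cut at about 23% in these data, passing the limit was not always enough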;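 further: 0% = wells killed by 20 µM Hyamine and 100% = untreated DMSO cell wells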); conditions: HCT116 beta-catenin knockout viability, CellTiter-Glo, 60 h; at 10 µM; stronger effect = lower value
[13] = viability of PTEN-null HCT116 cells – cell-based, HCT116 clonal line, CellTiter-Glo, pilot screen (AID 824;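 active means viability at or below 27.92% in each of two runs, the all-compound median minus 4 SD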;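 further: 0% = 20 µM Hyamine control and 100% = vehicle cell control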); conditions: HCT116 PTEN-deleted viability, 60 h, at 10 µM, stronger effect = lower value
[14] = RAM pathway blockade in budding yeast – dse1pr::URA3 reporter, 5-FOA selection, pilot screen (AID 869;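 active means inhibition over a set limit, the all-compound mean plus 3 SD, in both replicate runs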;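 further: 0% = DMSO wells with no growth and 100% = 10 µM 1-NA-PP1 with full growth; RAM network block rescues cells from 5-FOA so hits raise OD615 growth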); conditions: S. cerevisiae dse1pr::URA3 5-FOA growth, OD615, 2 d; at 10 µM; stronger effect = higher value; strain carries analog-sensitive mutant Cbk1 kinase
[15] = RAM signaling pathway blockade in yeast – S. cerevisiae, Pdr1DBD-CYC8 efflux-inhibited sensitized strain, primary screen (AID 1298;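 active means RAM network inhibition above 8.4% in each of two replicates, 3 SD over the compound average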;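 further: 0% = DMSO untreated cells without growth and 100% = 10 µM 1-NA-PP1 full growth; higher means more yeast growth rescued from 5-FOA killing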); conditions: S. cerevisiae cbk1-as DSE1-URA3 strain, 5-FOA growth OD615, 2 d; at 50 µM; stronger effect = higher value
[16] = H69AR cells + 2 uM doxorubicin, measured here: viability with 2 uM doxorubicin, stronger effect = lower value
[17] = H69AR cells, compound alone cytotoxicity

Sequence of Receptor tyrosine-protein kinase erbB-2 (Homo sapiens) (P04626 whole entry, looked up): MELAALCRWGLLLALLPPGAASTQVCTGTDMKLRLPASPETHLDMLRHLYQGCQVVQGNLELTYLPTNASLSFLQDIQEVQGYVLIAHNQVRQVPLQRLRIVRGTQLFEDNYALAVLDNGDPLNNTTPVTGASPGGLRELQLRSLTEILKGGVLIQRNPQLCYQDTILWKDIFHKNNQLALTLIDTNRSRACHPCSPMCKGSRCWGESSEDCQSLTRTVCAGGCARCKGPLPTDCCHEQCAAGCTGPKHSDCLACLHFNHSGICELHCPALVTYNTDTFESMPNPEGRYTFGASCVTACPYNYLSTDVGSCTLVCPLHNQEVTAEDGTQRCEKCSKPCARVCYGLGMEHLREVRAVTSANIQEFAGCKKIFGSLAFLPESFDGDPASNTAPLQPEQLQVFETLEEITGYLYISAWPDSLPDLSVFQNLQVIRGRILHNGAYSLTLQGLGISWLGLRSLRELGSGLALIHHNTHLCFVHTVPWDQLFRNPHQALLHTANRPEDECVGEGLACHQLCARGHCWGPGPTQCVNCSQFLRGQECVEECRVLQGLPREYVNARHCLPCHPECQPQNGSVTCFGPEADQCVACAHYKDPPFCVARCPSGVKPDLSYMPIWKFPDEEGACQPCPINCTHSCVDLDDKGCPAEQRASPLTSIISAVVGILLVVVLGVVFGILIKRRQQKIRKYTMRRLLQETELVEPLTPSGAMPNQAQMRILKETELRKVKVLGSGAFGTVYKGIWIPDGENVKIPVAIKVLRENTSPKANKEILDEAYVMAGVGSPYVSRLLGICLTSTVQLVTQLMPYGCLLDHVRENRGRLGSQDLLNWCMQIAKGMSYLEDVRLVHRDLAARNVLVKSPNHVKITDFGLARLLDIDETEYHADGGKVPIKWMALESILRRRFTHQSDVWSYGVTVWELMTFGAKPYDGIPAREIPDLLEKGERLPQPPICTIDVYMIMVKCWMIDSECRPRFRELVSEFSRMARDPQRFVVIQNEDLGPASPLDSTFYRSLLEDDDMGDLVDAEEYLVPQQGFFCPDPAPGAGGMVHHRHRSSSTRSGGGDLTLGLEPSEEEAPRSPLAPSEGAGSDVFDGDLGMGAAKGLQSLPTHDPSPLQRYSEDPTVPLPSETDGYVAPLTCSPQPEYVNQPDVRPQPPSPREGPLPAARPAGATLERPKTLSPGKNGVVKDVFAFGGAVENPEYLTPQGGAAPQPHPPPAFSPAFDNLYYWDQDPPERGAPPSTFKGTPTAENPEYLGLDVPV

Row | SMILES | viability [1] [%] | Her2 level [2] | viability [3] | viability [4] | viability [5] | differential viability (reversal) ([6]; H69AR cells + 2 uM doxorubicin) | viability [6, 16] [%] | viability [6, 17] [%] | inhibition [7] | inhibition [8] | growth inhibition [9] | growth inhibition [10] | viability increase [11] | viability [12] | viability [13] | inhibition [14] | RAM network inhibition [15]
1 | CCC1CCCCN1CCCNC(=O)CC1Oc2ccc(C)cc2NC1=O (stereo not drawn) | 110 | 97.5% (inactive) | 110% (inactive) | 74.3% (inactive) | 89.1% (inactive) | -3.82% (inactive) | 92.9 | 89.1 | -2.27% (inactive) | -0.49% (inactive) | 2.28% (inactive) | 0.165% (inactive) | -3.12% (inactive) | 95% (inactive) | 91.1% (inactive) | 1.57% (inactive) | 2.53% (inactive)
2 | CCCC(=O)NCCc1cc2c(C)ccc(C)c2[nH]c1=O | 106 | 93% (inactive) | 106% (inactive) | 110% (inactive) | 98.8% (inactive) | 12.1% (inactive) | 86.7 | 98.8 | -5.6% (inactive) | 9.33% (inactive) | -4.56% (inactive) | -10.1% (inactive) | -0.5% (inactive) | 111% (inactive) | 103% (inactive) | 0.625% (inactive) | 0.95% (inactive)
3 | CC1CCCC(N2CCN(C(=O)c3ccc(F)cc3)CC2)C1 (stereo not drawn) | 95 | 109% (inactive) | 95% (inactive) | 75.4% (inactive) | 91.3% (inactive) | 1.66% (inactive) | 89.6 | 91.3 | 1.2% (inactive) | 3.5% (inactive) | -0.99% (inactive) | -4.36% (inactive) | -0.74% (inactive) | 101% (inactive) | 98.5% (inactive) | 0.22% (inactive) | -0.84% (inactive)
4 | COc1ccc(N(CC(=O)Nc2cc(C)ccc2C)S(=O)(=O)c2c(C)nn(C)c2C)cc1 | 92 | 114% (inactive) | 92% (inactive) | 73.8% (inactive) | 93.2% (inactive) | -0.425% (inactive) | 93.6 | 93.2 | -0.38% (inactive) | -3% (inactive) | -7.38% (inactive) | -20.5% (inactive) | -2.75% (inactive) | 83.8% (inactive) | 80.3% (inactive) | 0.14% (inactive) | 7.15% (inactive)
5 | CCOC(=O)c1ccc(NC(=O)CC2SC(=NC)N(C)C2=O)cc1 (stereo not drawn) | 107 | 88.5% (inactive) | 107% (inactive) | 110% (inactive) | 105% (inactive) | 16.6% (inactive) | 88.7 | 105 | -3.03% (inactive) | -1.9% (inactive) | 6.34% (inactive) | 11.4% (inactive) | -0.46% (inactive) | 101% (inactive) | 97.8% (inactive) | 2.03% (inactive) | 2.16% (inactive)
6 | CCN(CC)C(=O)Oc1ccc(NC(C)=O)cc1 | 88.5 | 108% (inactive) | 88.5% (inactive) | 97.4% (inactive) | 93.6% (inactive) | -0.975% (inactive) | 94.6 | 93.6 | 0.91% (inactive) | -6.33% (inactive) | -4.01% (inactive) | -12% (inactive) | -0.49% (inactive) | 105% (inactive) | 108% (inactive) | 1.06% (inactive) | 1.82% (inactive)
7 | CN1CCN(CCCNC(=O)Cn2ncc3c4ccccc4n(C)c3c2=O)CC1 | 84 | 129% (inactive) | 84% (inactive) | 82.7% (inactive) | 86% (inactive) | -8.1% (inactive) | 94.1 | 86 | 1.15% (inactive) | 10.8% (inactive) | -16.9% (inactive) | -28.7% (inactive) | -1.44% (inactive) | 92.9% (inactive) | 100% (inactive) | 3.37% (inactive) | 4.04% (inactive)
8 | COc1ccc(/C=N/O)cc1COc1ccc(NC(C)=O)cc1 | 115 | 98% (inactive) | 115% (inactive) | 102% (inactive) | 103% (inactive) | 13.2% (inactive) | 90.2 | 103 | -4.32% (inactive) | 1.9% (inactive) | -5.25% (inactive) | -2.58% (inactive) | -0.85% (inactive) | 90.9% (inactive) | 93.4% (inactive) | 0.83% (inactive) | 0.92% (inactive)
9 | CC(=O)NC(CCS(C)(=O)=O)C(=O)Nc1cccc(C)c1 (stereo not drawn) | 88.5 | 121% (inactive) | 88.5% (inactive) | 89.3% (inactive) | 94.1% (inactive) | 1.42% (inactive) | 92.7 | 94.1 | 1.87% (inactive) | 1.83% (inactive) | -12.4% (inactive) | -11.9% (inactive) | 0.75% (inactive) | 103% (inactive) | 100% (inactive) | 1.04% (inactive) | 2.51% (inactive)
10 | COc1ccc(N(CC(=O)O)S(=O)(=O)c2ccc(OC)c(OC)c2)cc1 | 112 | 102% (inactive) | 112% (inactive) | 108% (inactive) | 90.3% (inactive) | -3.8% (inactive) | 94.1 | 90.3 | -3.38% (inactive) | 1.31% (inactive) | -15.1% (inactive) | -11.2% (inactive) | -1.32% (inactive) | 105% (inactive) | 99.1% (inactive) | -0.04% (inactive) | 0.87% (inactive)
11 | O=C(O)C1C2C=CC3(CN(C4CCCC4)C(=O)C13)O2 (stereo not drawn) | 101 | 100% (inactive) | 101% (inactive) | 100% (inactive) | 83.7% (inactive) | -9.36% (inactive) | 93.1 | 83.7 | -7.07% (inactive) | -4.83% (inactive) | 1.69% (inactive) | 2.54% (inactive) | -0.64% (inactive) | 104% (inactive) | 95.5% (inactive) | 2.34% (inactive) | -0.17% (inactive)
12 | CN1CCN(C(=O)C2CCN(S(=O)(=O)c3ccc4c(c3)oc(=O)n4C)CC2)CC1 | 89 | 104% (inactive) | 89% (inactive) | 94.4% (inactive) | 107% (inactive) | 14.3% (inactive) | 92.4 | 107 | -2.95% (inactive) | 9.5% (inactive) | -6.74% (inactive) | -5.41% (inactive) | 1.79% (inactive) | 102% (inactive) | 102% (inactive) | 2.46% (inactive) | 3.79% (inactive)
13 | CC1(C(=O)NC2CCCCC2)CCC(=O)N1Cc1cccs1 (stereo not drawn) | 83 | 114% (inactive) | 83% (inactive) | 102% (inactive) | 85.3% (inactive) | -5.18% (inactive) | 90.5 | 85.3 | 2.31% (inactive) | 8.83% (inactive) | -4.46% (inactive) | -15.9% (inactive) | -0.4% (inactive) | 102% (inactive) | 93.7% (inactive) | 3.65% (inactive) | 1.09% (inactive)
14 | O=C(NCC1CCCO1)C1CCN(S(=O)(=O)c2cccc3cccnc23)CC1 (stereo not drawn) | 102 | 93.5% (inactive) | 102% (inactive) | 112% (inactive) | 101% (inactive) | 7.45% (inactive) | 94 | 101 | -2.53% (inactive) | -2.13% (inactive) | -2.44% (inactive) | 12% (inactive) | -1.56% (inactive) | 94.2% (inactive) | 93.7% (inactive) | 1.76% (inactive) | 2.72% (inactive)
15 | Cc1cc(C)nc(NC2=NCC(=O)N2c2ccccc2Br)n1 | 93 | 93.5% (inactive) | 93% (inactive) | 101% (inactive) | 89.8% (inactive) | -10.2% (inactive) | 100 | 89.8 | -7.07% (inactive) | -2.33% (inactive) | -2.53% (inactive) | 4.3% (inactive) | -0.37% (inactive) | 95.4% (inactive) | 100% (inactive) | 2.06% (inactive) | 8.53% (inactive)
16 | Cn1nnnc1SCC(=O)N1CCN(c2ccccc2)CC1 | 94.5 | 122% (inactive) | 94.5% (inactive) | 97.4% (inactive) | 87.7% (inactive) | 8.86% (inactive) | 78.8 | 87.7 | 1.92% (inactive) | -6.33% (inactive) | -0.355% (inactive) | -1.68% (inactive) | -0.97% (inactive) | 93.1% (inactive) | 99.6% (inactive) | 0.735% (inactive) | 1.14% (inactive)
17 | CC(=O)OC1c2ccccc2C(=O)N1Cc1ccccc1Cl (stereo not drawn) | 93.5 | 92.5% (inactive) | 93.5% (inactive) | 91.3% (inactive) | 88.5% (inactive) | -2.26% (inactive) | 90.8 | 88.5 | -5.87% (inactive) | -4.83% (inactive) | -1.57% (inactive) | 5.51% (inactive) | -3.19% (inactive) | 74.6% (inactive) | 91.5% (inactive) | 0.06% (inactive) | 5.73% (inactive)
18 | CCOC(=O)N1CCN(c2cc(=O)n(-c3cccc(Br)c3)c(=O)[nH]2)CC1 | 99.5 | 108% (inactive) | 99.5% (inactive) | 94.4% (inactive) | 103% (inactive) | 17.2% (inactive) | 85.5 | 103 | -3.2% (inactive) | -1.8% (inactive) | -9.72% (inactive) | -24.3% (inactive) | -2.79% (inactive) | 108% (inactive) | 93.5% (inactive) | 3.14% (inactive) | 3.07% (inactive)
19 | CN(Cc1ccccc1)S(=O)(=O)c1ccc(S(=O)(=O)N2CCN(CCC#N)CC2)cc1 | 91 | 116% (inactive) | 91% (inactive) | 92.4% (inactive) | 77.2% (inactive) | 15.4% (inactive) | 61.8 | 77.2 | -4.23% (inactive) | -7.17% (inactive) | -12% (inactive) | -4.41% (inactive) | -8.59% (inactive) | 96.9% (inactive) | 92.3% (inactive) | 0.725% (inactive) | 4.91% (inactive)
